Compound activity as filed in PubChem.
Hits are enriched below; roughly 4.8% of the tested compounds scored in any of these assays.
hcDAF-12 act – H. contortus DAF-12 nuclear receptor activators, primary screen, cell-based, luminescence, HEK293, lit1-tk-luc reporter; HEK293 hcDAF-12 lit1-tk-luc reporter; 0% DMSO, 100% Δ7-dafachronic acid; activation, % at 6.8 µM; 370,000 compounds, 1.4% hits; AID 652067, 2013;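 active means activation above the mean of all tested compounds plus 3 SD, cut at about 5.5% in these data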;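 further: 100% = response to 3 µM Δ7-dafachronic acid high control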
hgDAF12 agonist – H. glycines DAF-12 receptor agonists, primary screen, cell-based, luminescence, HEK293, GAL4 fusion, UAS-luciferase | Nuclear hormone receptor DAF-12 (Heterodera glycines), GAL4 fusion | HEK293 GAL4-hgDAF12 UAS-luciferase reporter, agonist luminescence; normalized to butyrate control | activation, % at 6.8 µM | 370,000 compounds, 1.8% hits | AID 687014, 2013;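 active means activation above a cutoff set at the mean of all screened compounds plus 3 SD, cut at about 10% in these data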;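 further: 0% = DMSO wells and 100% = sodium butyrate wells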
DAX1 inh-1 – DAX1 (NR0B1) inhibitors on StAR promoter, primary screen, cell-based, luminescence, SF-1 (NR5A1), full-length DAX-1; 370,000 compounds, 1.1% hits; HEK293T StAR-luciferase reporter, SF-1/DAX-1 repression relief; inhibition, % at 6.8 µM;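 active means inhibition above the mean over all tested compounds plus 3 SD, cut at about 3.6% in these data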;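 further: 0% = DAX-1 cells with DMSO and 100% = cells lacking DAX-1 with DMSO; higher inhibition means more luminescence from relief of DAX-1 repression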
DAX1 inh-2 – DAX1 (NR0B1) inhibitors, primary screen, cell-based, HEK293, Gal4-DAX1, luciferase luminescence | 340,000 compounds, 0.99% hits | HEK293 Gal4-DAX1 luciferase reporter | Nuclear receptor subfamily 0 group B member 1 (Homo sapiens), P51843 | inhibition, % at 6.75 µM;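 active means inhibition above the mean over all tested compounds plus 3 SD, cut at about 4.2% in these data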;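 further: 0% = DAX1-transfected cells with DMSO and 100% = empty-vector control cells with DMSO; inhibition shows as a rise in luminescence from relieved DAX1 repression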
NR1D1 modulator – modulators of Rev-erb alpha DNA binding, primary screen, biochemical, FITC-DNA, fluorescence polarization, uHTS; Nuclear receptor subfamily 1 group D member 1 (Homo sapiens), P20393; Rev-erbα–FITC-DNA binding, 90 min; activity, % at 10 µM; 370,000 compounds, 0.79% hits;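 active means activity above about 14%, limit read from the data; passing the limit was not always enough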;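 further: 0% = DMSO wells with 35 nM protein and 100% = DMSO wells with 750 nM protein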
Target sequence (P20393 whole entry, looked up): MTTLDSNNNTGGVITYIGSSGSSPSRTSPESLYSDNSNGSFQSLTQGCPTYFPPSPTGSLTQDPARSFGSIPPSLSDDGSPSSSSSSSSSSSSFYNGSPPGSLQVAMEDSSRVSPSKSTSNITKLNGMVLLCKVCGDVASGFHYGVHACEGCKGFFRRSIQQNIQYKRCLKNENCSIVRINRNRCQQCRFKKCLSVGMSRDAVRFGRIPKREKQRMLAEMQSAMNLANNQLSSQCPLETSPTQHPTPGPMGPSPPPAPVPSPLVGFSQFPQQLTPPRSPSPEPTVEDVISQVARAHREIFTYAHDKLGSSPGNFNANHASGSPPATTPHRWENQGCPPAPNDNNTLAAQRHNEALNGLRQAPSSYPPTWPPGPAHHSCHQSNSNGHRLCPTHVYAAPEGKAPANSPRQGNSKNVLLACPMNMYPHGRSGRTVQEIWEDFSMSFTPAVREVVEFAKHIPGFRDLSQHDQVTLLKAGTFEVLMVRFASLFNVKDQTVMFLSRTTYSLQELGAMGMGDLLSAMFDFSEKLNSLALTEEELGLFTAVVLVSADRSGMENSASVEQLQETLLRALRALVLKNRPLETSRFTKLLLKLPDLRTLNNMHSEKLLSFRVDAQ
ssDAF-12 act – S. stercoralis DAF-12 nuclear receptor activators, primary screen, cell-based, luminescence, HEK293, GRIP1 co-expression, lit1-tk-luc | activation, % at 6.8 µM | 370,000 compounds, 1% hits | HEK293 ssDAF-12/GRIP1 lit1-tk-luc reporter; % of 3 µM dafachronic acid response;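 active means activation above the mean over all tested compounds plus 3 SD, cut at about 0.9% in these data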;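 further: 0% = DMSO-only wells and 100% = 3 µM delta7-dafachronic acid wells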
* hit, by the source's call; . = no result given.

SMILES | hcDAF-12 act | hgDAF12 agonist | DAX1 inh-1 | DAX1 inh-2 | NR1D1 modulator | ssDAF-12 act
CC1(C)C=Cc2ccc(O)c(C(=O)/C=C/c3ccccc3)c2O1 | -3 | -4 | . | . | -1 | -2
COc1ccc(NC(=O)CN(C)C(=O)CNC(=O)c2sc3ccccc3c2Cl)cc1 | 1 | 1 | -1 | 0 | -2 | 0
Cn1c(NC(=O)c2ccco2)c(-c2ccccc2)c(=O)c2ccccc21 | 1 | 0 | 0 | 4.2* | -1 | 0
COC(=O)c1ccc2ccn(CC(=O)NC(C)C)c2c1 | 1 | 1 | 0 | 1 | 0 | -1
Cc1ccc(S(C)(=O)=NC(=O)NC(=O)c2c(Cl)cccc2Cl)cc1 (stereo not given) | -1 | 1 | 0 | 4.9* | 2 | -1
Cc1ccc(-n2c(SCc3cccc(F)c3)nc3ccccc3c2=O)cc1 | 1 | -1 | 0 | . | 2 | 0
CC(C)c1ccc(/C=N/NC(=O)C2CCCC2)cc1 | 6.0* | 8 | 4 | 0 | -3 | 0
CC(C(=O)N1CCN(c2ccccc2)CC1)N1C(=O)C2CC=CCC2C1=O (stereo not given) | -2 | 0 | 0 | 5.0* | 3 | 0
CN(C)c1cccc2c(S(=O)(=O)NCC3CCN(C(=O)C(=O)c4cccs4)CC3)cccc12 | -2 | -1 | -1 | . | -3 | -1
C=CCn1c(SCC(=O)Nc2ccccc2-c2ccccc2)nnc1-c1ccccc1 | 0 | 3 | 3 | . | -4 | -1
COc1ccc(/C=N/NC(=O)CSCC(=O)Nc2ccccc2)cc1 | 4 | -1 | 0 | 5.0* | -3 | 0
Cc1cc(Cl)c2oc(C(=O)N(CCO)Cc3ccccc3)c(C)c2c1 | 0 | 0 | 1 | 8.1* | 0 | -1
COC(=O)C1CN(C2CCCC2)CCS(=O)(=O)N1Cc1cn(Cc2ccc(Cl)cc2)nn1 (stereo not given) | -2 | 1 | 0 | . | -4 | -2
COc1ccc(CN2C(=O)[C@]3(NCCc4c3[nH]c3ccc(OC)cc43)c3cc(F)ccc32)cc1 | -3 | -1 | -1 | . | -6 | 0
S=c1[nH]nc(-c2ccn[nH]2)n1-c1ccccc1Cl | 2 | 4 | 0 | 1 | 5 | 1.2*
CCOC(OCC)c1cc2ccccc2cn1 | 2 | 3 | 0 | 0 | 1 | 2.2*
COc1cc(CO)ccc1OCc1ccc(Cl)nc1 | 3 | 11* | 0 | 4 | 1 | 1.3*
CCOc1ccc(Nc2cc(C)nc3c(C)cccc23)cc1 | -2 | -2 | 0 | 4.9* | -1 | -2
O=C(Cc1ccccn1)c1ccccc1 | -1 | 0 | 0 | 0 | -8 | -2
Cc1cc(N)ncc1[N+](=O)[O-] | -1 | -2 | -1 | 4.2* | 5 | -1
CCCN(C(=O)c1nc2nc(C)cc(C)n2n1)c1c(N)n(Cc2ccccc2)c(=O)[nH]c1=O | -2 | -1 | 3.8* | 2 | -3 | -1
COc1ccc(/C=C2\SC(=O)N(CCNC(=O)CN3C(=O)NC4(CCCC4)C3=O)C2=O)cc1 | 2 | 5 | 4.2* | 2 | -2 | 0
CCC1CCCCN1CCCNC(=O)c1ccc2nc(N3CCCCC3)sc2c1 (stereo not given) | 5.6* | 11* | 2 | 1 | -3 | 1
Cc1cccc(C2=NN(c3ccccc3)[C@@H](C(=O)N3CCOC3=O)[C@@H]2c2ccccc2)c1 | 1 | 1 | 3.7* | 0 | 1 | 0
Cc1cc2c(cc1C)NC(=O)CC(C(F)(F)C(F)(F)C(F)(F)F)=N2 | -2 | 2 | 0 | 4.7* | 1 | -1
Cc1ccc(N=Nc2ccc3ccccc3c2O)cc1 | 5 | -2 | 0 | 4 | 3 | -1
CC(=O)N(C)c1ccc(NC(=O)c2ccco2)cc1 | 5 | 7 | 3.8* | 0 | -2 | 0
CCCCNc1c(-c2ccc(SC3CCCCC3)cc2)nc2ccccn12 | 4 | 12* | 4.0* | 5.1* | 9 | 0
